Our source for the Potency values is PubChem BioAssay (NCATS).

Test [1] concerns the target Calcium and integrin-binding protein 1 (Homo sapiens) (UniProt Q99828). Briefly: Primary qHTS for Identification of Calcium Integrin Binding Protein 1 (CIB1) Competitor (AID 1508620).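 Also: GST tagged CIB1 binding a fluorescein labelled alphaIIb integrin peptide tracer; top concentration of the series differs between compounds.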 In a few lines: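 Fluorescence polarization competition: CIB1-GST (1 uM final) preincubated with compound 15 min at room temperature, then FITC-labeled alphaIIb peptide (100 nM final) added for another 15 min. Polarization read at Ex 480/Em 540.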

Test [2] concerns the target Cytochrome P450 2C9 (Homo sapiens) (UniProt P11712). Briefly: Cytochrome P450 family 2 subfamily C member 9 (CYP2C9) small molecule antagonists: luciferase biochemical (cell-free) qHTS assay (AID 1645842; active = well fitted curve in the direction sought with a large enough effect in the repeat runs; an effect the other way counts as inactive or inconclusive; also: series mostly up to about 57 µM; nearly all actives have a fitted effect of over 55% in size). In a few lines: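 Luminescence, after 20 min with luciferin detection reagent, reflected CYP2C9 turnover during a 1 h NADPH-driven reaction at 37C. Enzyme-substrate mix contained 0.4% bovine serum albumin and was preincubated with compound 10 min at room temperature.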

Test [3] in a line: Primary qHTS for inhibitors of nuclear receptor binding SET domain protein 2 (NSD2) in an isogenic RCH-ACV NSD2 p.E1099K mutant (9B) (AID 1645876). Also: nearly all actives have a fitted effect of over 70% in size. Also: potency is read from the fitted curve at half-maximal effect.
Test [4] in a line: Primary qHTS for inhibitors of nuclear receptor binding SET domain protein 2 (NSD2) in an RCH-ACV wild type WT cells (2C) (AID 1645877). Also: nearly all actives have a fitted effect of over 70% in size.

Records with an inconclusive call do not appear. Activity calls are given as the source filed them. Unless noted, calls follow the shape of the dose curve; as a rule, active = well fitted curve in the direction sought with a large enough effect; inconclusive = small, poorly fitted or top-dose-only effect, or another doubt; inactive = no such curve, though single readings can be large; an effect the other way counts as inactive or inconclusive.

Chain of Calcium and integrin-binding protein 1 (Homo sapiens) (Q99828 whole entry, looked up): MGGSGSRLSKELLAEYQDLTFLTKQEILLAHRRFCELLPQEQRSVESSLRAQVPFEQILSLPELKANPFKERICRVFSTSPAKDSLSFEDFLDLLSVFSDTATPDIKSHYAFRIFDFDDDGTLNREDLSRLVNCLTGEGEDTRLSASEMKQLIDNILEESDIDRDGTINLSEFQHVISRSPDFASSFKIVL
Chain of Cytochrome P450 2C9 (Homo sapiens) (P11712 whole entry, looked up): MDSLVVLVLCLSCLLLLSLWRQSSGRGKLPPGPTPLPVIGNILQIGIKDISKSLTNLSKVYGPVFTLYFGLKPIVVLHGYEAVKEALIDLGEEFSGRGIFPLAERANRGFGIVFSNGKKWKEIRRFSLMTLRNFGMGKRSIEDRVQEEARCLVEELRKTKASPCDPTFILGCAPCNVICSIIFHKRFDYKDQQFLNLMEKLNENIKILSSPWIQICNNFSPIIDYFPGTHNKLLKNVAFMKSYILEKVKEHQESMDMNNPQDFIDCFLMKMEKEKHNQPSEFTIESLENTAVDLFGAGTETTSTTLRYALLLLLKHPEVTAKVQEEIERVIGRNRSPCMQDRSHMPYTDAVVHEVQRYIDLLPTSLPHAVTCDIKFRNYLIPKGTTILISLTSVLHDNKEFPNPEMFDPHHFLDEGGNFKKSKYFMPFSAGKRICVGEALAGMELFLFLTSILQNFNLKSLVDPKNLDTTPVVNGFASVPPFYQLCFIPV

As to `CNC(C)C(=O)NC(C(=O)N1CCCC1C(=O)Nc1snnc1-c1ccccc1)C1CCCCC1` (centres undefined), the Potency result in test [1], in test [2], in test [3] and in test [4] was “inactive” each time.

Consider `C=C1C(=O)O[C@@H]2C[C@@]3(C)CCCC(=C)[C@]3(O)C[C@H]12`, for which the Potency result in test [1] is “inactive”. In test [3], the Potency was 8.17 µM (active).

As to `C=C1/C(=C/C=C2\CCC[C@@]3(C)C2CCC3[C@H](C)/C=C/[C@@H](O)C2CC2)C[C@@H](O)C[C@@H]1O` (some centres undefined), the Potency result in test [1] was “inactive”. Moreover, the Potency in test [3] was 23 µM (active).

For the compound `C/C=C(/C)C(=O)O[C@@H]1C[C@@H](OC(=O)CC(C)C)C2(C)C3C(=O)C=C(C)C2C3C1(C)C` (some centres undefined), the Potency entry in test [1] and in test [3] was “inactive” throughout.

For the compound `CC(C)n1c(=O)c(C(=O)NC2CC3CCC(C2)N3C[C@@H](O)CN(C)S(C)(=O)=O)cc2ccccc21` (some centres undefined), the Potency result in test [1] and in test [3] was “inactive” each time.

Turning to `C=C(C)C1CCC2(C(=O)O)CCC3(C)C(CCC4C5(C)C(C=O)C(O)C(C)(C)C5CCC43C)C12` (centres undefined), the Potency entry in test [1] and in test [3] was “inactive” throughout.

For the compound `O=C(Cc1cccc(OC(F)(F)F)c1)Nc1ccc(CCCCc2nnc(NC(=O)Cc3ccccn3)s2)nn1`, the Potency result in test [1] and in test [3] was “inactive” throughout.

For the compound `CC1(C=O)CCCC2(C)C1CCC13CC(CO)C(CCC12)C3` (centres undefined), the Potency entry in test [1] and in test [3] was “inactive” each time.

Regarding `CC(=O)O[C@@H]1C2=C(O)C(=O)[C@](C)(OC(C)=O)C(=O)C2=CO[C@@]12O[C@@H](C)CC[C@H]2OC(C)=O`, the Potency result in test [1] and in test [3] was “inactive” throughout.

`C=C[C@]1(C)C[C@H](O)[C@H]2C(=C)C(=O)O[C@@H]2[C@H]1C(=C)CO`: the Potency entry in test [1] is “inactive”. Moreover, in test [3], the Potency is 18.3 µM (active).

As to `C=C1C(=O)O[C@H]2CC(=C)[C@H]3CC[C@@](C)(O)[C@@H]3CC12` (some centres undefined), the Potency result in test [1] is “inactive”. Further, the Potency in test [3] is 12.9 µM (active).
